Bioassay records: PubChem BioAssay, The Scripps Research Institute Molecular Screening Center
Hits are enriched below; roughly 2% of the tested compounds scored in any of these assays.
TCR-CD3 inh: blocks the human TCR-CD3 interaction; inhibition, % at 9.4 µM; 360,000 tested, 0.37% active; TAMRA-labeled TCR probe fluorescence, biochemical; in the data active = inhibition above about 19%;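 note: recombinant mutant TCR 2C K166C tagged with TAMRA read by polarization; 0% = receptor in buffer alone and 100% = receptor with positive control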
Rin1 Abl inh: inhibitors of human Rin1-Abl protein interaction; P00519+Q13671; TR-FRET Rin1/Abl binding, biochemical; inhibition, % at 7.35 µM; 360,000 tested, 0.4% active; AID 588664; in the data active = inhibition above about 5%, passing the limit was not always enough
MBD2 DNA inh: blocks human MBD2 binding to methylated DNA. inhibition, % at 4.4 µM. 370,000 tested, 0.31% active. TR-FRET, MBD2 binding to methylated oligonucleotide. Q9UBB5; in the data active = inhibition above about 13%
UHRF1 MBD2 ctr: human UHRF1 methylated DNA binding inhibitors; Q96T88; UHRF1 binding to methylated oligo, TR-FRET; inhibition, % at 4.4 µM; 370,000 tested, 0.75% active;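 note: UHRF1 SRA domain binding a hemimethylated CpG hairpin DNA probe; 0% = median of test compound wells and 100% = reference inhibitor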
LEDGF integ inh: blocks HIV-1 LEDGF/p75-dependent DNA integration | inhibition, % at 3.7 µM | 370,000 tested, 0.64% active | AID 743269 | TR-FRET IN-LEDGF/p75 DNA integration, Eu/Cy5;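 active = inhibition above the screen-wide mean plus 3 SD, cut at about 13% in these data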;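 note: signal is the Cy5 over europium emission ratio at 671 and 618 nm; 0% = plate median of compound wells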
UHRF1 ctr MBD2: counter-screen for MBD2 inhibitors: human UHRF1 methylated DNA binding inhibitors | shares compounds with MBD2 DNA inh | UHRF1 binding to methylated oligonucleotide, TR-FRET | inhibition, % at 4.4 µM | 1,000 tested, 25% active | AID 720530;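 note: UHRF1 SRA domain binding a labeled hemimethylated CpG hairpin DNA; 0% = vehicle only and 100% = reference inhibitor with vehicle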
MBD2 confirm: MBD2-DBD methyl-DNA binding inhibition, TR-FRET confirmation | shares compounds with MBD2 DNA inh | TR-FRET MBD2-DBD binding to methylated oligonucleotide | inhibition, % at 4.4 µM | 1,000 tested, 26% active | AID 720531; in the data active = inhibition above about 14%
* hit, by the source's call; · = no result shown. Cut-off read from the data, not from the text of the source, unless noted: active = inhibition above about 21%; inactive = the rest.

SMILES | TCR-CD3 inh | Rin1 Abl inh | MBD2 DNA inh | UHRF1 MBD2 ctr | LEDGF integ inh | UHRF1 ctr MBD2 | MBD2 confirm
O=C(Nc1cccc(Br)c1)c1ccc(CSc2ccccc2)cc1 | 0 | 3 | -3 | -1 | -2 | · | ·
C=CCn1c(SCC(N)=O)nc2scc(-c3ccc(C)o3)c2c1=O | 7 | 5 | 14* | 10 | -5 | 2 | 0
Cc1ccc(S(=O)(=O)N2[C@@H](CCO)OC[C@H]2C(C)C)cc1 | 4 | · | -3 | -2 | -3 | · | ·
Cc1nc2c(C)c(C)c(C)c(C)c2nc1C | -4 | 0 | -2 | 2 | 5 | · | ·
NS(=O)(=O)c1ccc(-c2c(-c3ccccc3)sc3ccccc23)cc1 | -1 | 0 | 14* | 22* | 2 | 10 | 4
Cc1cc(C)c2c(N)c3cccc(C)c3nc2n1 | -5 | -7 | 25* | 29* | -4 | 38* | 41*
COc1cccc(N2C(=O)C3CCCN3C2=S)c1 (stereo not drawn) | 8 | 2 | 1 | 4 | -2 | · | ·
CCc1nc2c(OCc3cc(Cl)cc(Cl)c3)cccn2c1N(C)C(=O)c1ccccc1F | 5 | -3 | -1 | -6 | 5 | · | ·
Cc1cnc(NC(=O)CN(C)S(=O)(=O)c2ccc(Cl)cc2)s1 | 0 | 3 | -3 | 2 | -2 | · | ·
Oc1c(Cl)cc(Cl)cc1C=Nc1ccc(N2CCOCC2)cc1 | -3 | 1 | 3 | 3 | 6 | · | ·
CCOC(=O)C1=CCN(S(=O)(=O)c2ccc(C)cc2)C1c1cccs1 (stereo not drawn) | -10 | 3 | -4 | 0 | 4 | · | ·
O=C(CSCc1ccccc1)Nc1ccc(F)c(F)c1 | -3 | 1 | 16* | 0 | -1 | 8 | 5
Cc1ccc(CCNC(=O)Cc2ccc(NC3=NC4CS(=O)(=O)CC4S3)cc2)cc1 (stereo not drawn) | 1 | 4 | 0 | -1 | 4 | · | ·
COc1ccc(S(=O)(=O)N2CCN(C(=O)C3COc4ccccc4O3)CC2)cc1 (stereo not drawn) | -5 | -3 | 26* | 29* | -4 | 75* | 70*
C/C(=N/NS(=O)(=O)c1ccc(Br)cc1)c1cccc(NC(=O)C2CC2)c1 | -1 | -1 | 1 | 1 | -1 | · | ·
COc1ccc(Cn2c(=O)[nH]c3cc(OC)c(OC)cc3c2=O)cc1 | -1 | 2 | 17* | 31* | 1 | 6 | 3
Clc1cccc(OCCn2cncn2)c1Cl | -5 | 6 | 0 | -1 | -1 | · | ·
COC(=O)C1=C(C)N(Cc2ccc(C(F)(F)F)cc2)C(=NCc2ccccc2C(F)(F)F)NC1c1ccccc1C(F)(F)F (stereo not drawn) | 3 | · | -5 | 1 | 2 | · | ·
O=[N+]([O-])c1ccc(-c2cnc(SCc3ccccc3Cl)[nH]2)cc1 | -1 | 0 | 3 | 2 | 7 | · | ·
CCOc1ccc(N=Nc2c(C)noc2C)cc1 | 2 | -4 | 18* | 26* | 3 | 12 | 2
COC(=O)c1ccc(CSc2nc3c(c(=O)[nH]2)CCC3)cc1 | -6 | -2 | 15* | 0 | -2 | 3 | 3
CC(C)N(C(=O)C[n+]1ccc(/C=N/O)cc1)C(C)C | 6 | 8 | 1 | -1 | 1 | · | ·
O=C(NCc1cccc(Cl)c1)c1ccc(-n2ccnc2)c2ccoc12 | 0 | 2 | 14* | 22* | 0 | 7 | 8
CNC(=S)N(Cc1cc2cc(OC)c(OC)cc2[nH]c1=O)C1CCCC1 | -1 | -2 | 20* | 2 | -2 | 11 | 3
CCOC(=O)Cn1cc(CN2CCS(=O)(=O)N(Cc3ccccc3)C(C(=O)OC)C2)nn1 (stereo not drawn) | · | · | 14* | 16 | -3 | 9 | 4
SMILES | TCR-CD3 inh | Rin1 Abl inh | MBD2 DNA inh | UHRF1 MBD2 ctr | LEDGF integ inh | UHRF1 ctr MBD2 | MBD2 confirm
CN1C2=N[C@@H](c3ccccc3)CC(=O)N2/C(=C\c2ccccc2)[C@H]1c1ccccc1 | · | · | 22* | 31* | 12 | 9 | 8
O=c1[nH]c(SCCOc2ccccc2F)nc2ccccc12 | -5 | -2 | 14* | 23* | 2 | 6 | 2
Cc1ccc(C(=O)c2ccccc2C(=O)O)s1 | 9 | 2 | 16* | 26* | -3 | 41* | 14*
COc1cccc(NC(=S)N2CCN(Cc3ccccc3)CC2)c1 | 7 | -1 | 17* | -6 | 8 | 4 | 2
CC(C)(C)OC(=O)C[C@H]1C/C=C\C[C@@H](CC(=O)N(CCO)Cc2ccccc2)C(=O)N[C@H](Cc2c[nH]c3ccccc23)COC1=O | 6 | 3 | -2 | 1 | 0 | · | ·
CCc1nc2c(OCc3cccc(OC)c3)cccn2c1N(C)C(=O)c1ccccc1F | -4 | -3 | 26* | -2 | -2 | 3 | 1
O=C1c2ccccc2C(=O)c2c(NCCCN(CCO)CCO)cccc21 | -5 | -28 | 56* | 36* | -3 | 57* | 59*
Cc1ccccc1OCC(=O)NS(=O)(=O)c1ccc(Cl)cc1 | 0 | 2 | 14* | -2 | 0 | 3 | 2
O=C(CCNC(=O)c1ccco1)NC(Cc1c[nH]c2ccccc12)C(=O)O (stereo not drawn) | -3 | 2 | 3 | -1 | -2 | · | ·
COc1ccc(CNC(=O)c2ccc(-n3ccnc3)c3ccoc23)cc1OC | 3 | 0 | 14* | 23* | 1 | 12 | 13
COc1ccccc1C(=O)N1CCC2CCN(C(=O)OC(C)(C)C)C2C1 (stereo not drawn) | -4 | · | -4 | 0 | 8 | · | ·
O=C(C1COc2ccccc2O1)N1CCN(c2ccccc2)CC1 (stereo not drawn) | -3 | 3 | 0 | 4 | 0 | · | ·
COc1ccc(C(=O)N/N=C/c2c[nH]c3ccccc23)cc1 | 1 | 0 | 3 | 0 | -4 | · | ·
CN(C)C1CCN(Cc2cc(COCc3ccccc3)c3cccnc3c2O)C1 (stereo not drawn) | · | 10 | · | · | · | · | ·
O=C(C1COc2ccccc2O1)N1CCOCC1 (stereo not drawn) | -6 | -2 | 14* | 3 | -7 | 10 | 6
Cn1c(SCc2ccc(Cl)cc2)nnc1-c1ccc2nonc2c1 | 0 | -4 | 21* | 4 | -2 | 7 | 3
C[C@H]1CN([C@@H](C)CO)C(=O)Cc2cc(NC(=O)C3CC3)ccc2O[C@H]1CN(C)Cc1ccc(Oc2ccccc2)cc1 | 4 | 3 | 17* | 2 | -1 | 4 | 0
COc1cc(C=O)cc(OC)c1OS(=O)(=O)c1ccc(NC(C)=O)cc1 | 3 | -3 | 1 | 4 | 5 | · | ·
